# Laboratory results published in the supplement of paper PMC10849652.
# The full data set covers some 7,900 targets. This sample favours those with a hit. About 0.6% of all pairs of compound and target were hits. Values without a mark were called inactive.
# How the values were obtained:
# Assay in all cases: log2 fold change, soluble protein after heating vs DMSO (PISA); higher = thermal stabilisation; K562 cells, 10 uM, 30 min; active = over 0.2 and 3.5 SD of the protein, either way, in both replicates (recomputed)
# [1] = compound: CS(=O)(=O)c1ccc(-c2cnc(N)c(C(=O)Nc3ccccc3)n2)cc1
# Procedure, shortened: (§1)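 K562 cells at 2×10^6 cells/mL were treated for 30 min with 10 μM compound, and aliquots were heated for 3 min over 48°C-58°C before pooling. Extraction used PBS with 0.5% NP-40 at 4°C, and soluble protein was the supernatant after 21,000xg for 90 min, measured by TMTpro 16plex LC-MS/MS with channel sums equalised. Thermal stability values, relative to control samples and from duplicates, are log2 fold changes.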
# [2] = compound: C[C@@H](Oc1cc(-c2cnn(C3CCNCC3)c2)cnc1N)c1c(Cl)ccc(F)c1Cl [crizotinib]
# Procedure, shortened: as §1
# [3] = compound: C[C@@H]1COCCN1C2=NC(=NC(=C2)C3(CC3)S(=O)(=O)C)C4=C5C=CNC5=CC=C4
# Procedure, shortened: as §1
# [4] = compound: C[C@H](C1=CC=C(C=C1)C(=O)NC2=C3C=CNC3=NC=C2)N
# Procedure, shortened: as §1
# [5] = compound: C[C@H](Nc1ncnc2nc[nH]c12)c1cc2cccc(Cl)c2c(=O)n1-c1ccccc1 [duvelisib]
# Procedure, shortened: as §1
# [6] = compound: Cc1cc(Nc2cc(CN3CCOCC3)c3nc(C)c(Cc4ccc(Cl)cc4F)n3n2)n[nH]1 [gandotinib]
# Procedure, shortened: as §1
# [7] = compound: Cc1cc(Nc2cc(N3CCN(C)CC3)nc(Sc3ccc(NC(=O)C4CC4)cc3)n2)n[nH]1 [tozasertib]
# Procedure, shortened: as §1
# [8] = compound: Cc1cc(SCc2sc(-c3ccc(C(F)(F)F)cc3)nc2C)ccc1OCC(=O)O
# Procedure, shortened: as §1
# [9] = compound: Cc1ccc(-n2nc(C(C)(C)C)cc2NC(=O)Nc2ccc(OCCN3CCOCC3)c3ccccc23)cc1 [doramapimod]
# Procedure, shortened: as §1
# [10] = compound: Cc1ccc(C(=O)N(CCCN)[C@@H](c2nc3cc(Cl)ccc3c(=O)n2Cc2ccccc2)C(C)C)cc1 [ispinesib]
# Procedure, shortened: as §1
# [11] = compound: Cc1ccc(NC(=O)c2ccc(CN3CC[C@H](N(C)C)C3)c(C(F)(F)F)c2)cc1Nc1nccc(-c2cncnc2)n1 [bafetinib]
# Procedure, shortened: as §1
# [12] = compound: Cc1cccc(CC(=O)N2CCc3c2ccc(-c2cn(C)c4ncnc(N)c24)c3F)n1
# Procedure, shortened: as §1
# [13] = compound: Cc1cn(-c2cc(NC(=O)c3ccc(C)c(Nc4nccc(-c5cccnc5)n4)c3)cc(C(F)(F)F)c2)cn1 [nilotinib]
# Procedure, shortened: as §1
# [14] = compound: Cc1nc(Nc2n[nH]c3c2CN(C(=O)N[C@H](CN(C)C)c2ccccc2)C3(C)C)c2sccc2n1
# Procedure, shortened: as §1
# [15] = compound: Cc1nc(Nc2ncc(C(=O)Nc3c(C)cccc3Cl)s2)cc(N2CCN(CCO)CC2)n1 [dasatinib]
# Procedure, shortened: as §1
# [16] = compound: Cc1ncc(-c2ccnc(Nc3ccc(S(C)(=O)=O)cc3)n2)n1C(C)C
# Procedure, shortened: as §1
# [17] = compound: Cn1cc(-c2ccc3c(c2)CCN3C(=O)Cc2cccc(C(F)(F)F)c2)c2c(N)ncnc21
# Procedure, shortened: as §1
# [18] = compound: Cn1cc(-c2ccc3nnc(C(F)(F)c4ccc5ncccc5c4)n3n2)cn1
# Procedure, shortened: as §1
# [19] = compound: Cn1cncc1[C@@](N)(c1ccc(Cl)cc1)c1ccc2c(c1)c(-c1cccc(Cl)c1)cc(=O)n2C [tipifarnib]
# Procedure, shortened: as §1
# [20] = compound: FC(F)(F)c1ccc(/C=C/c2nc(COc3ccc(CCCCn4ccnn4)cc3)co2)cc1 [mubritinib]
# Procedure, shortened: as §1
# UniProt Q9NQG6, sequence (Q9NQG6 whole entry, looked up): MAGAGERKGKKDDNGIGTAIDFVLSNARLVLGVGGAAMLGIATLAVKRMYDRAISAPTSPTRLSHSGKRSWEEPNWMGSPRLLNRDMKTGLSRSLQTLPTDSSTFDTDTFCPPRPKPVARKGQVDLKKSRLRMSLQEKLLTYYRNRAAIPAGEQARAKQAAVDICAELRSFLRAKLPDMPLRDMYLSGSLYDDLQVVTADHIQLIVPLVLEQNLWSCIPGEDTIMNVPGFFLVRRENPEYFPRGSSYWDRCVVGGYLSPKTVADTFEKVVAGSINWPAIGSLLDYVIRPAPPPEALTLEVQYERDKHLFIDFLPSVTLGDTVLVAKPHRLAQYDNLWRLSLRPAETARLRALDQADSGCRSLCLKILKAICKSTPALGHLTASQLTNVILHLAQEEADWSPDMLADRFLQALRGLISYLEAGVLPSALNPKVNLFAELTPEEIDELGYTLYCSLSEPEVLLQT
# UniProt P43362, sequence (P43362 whole entry, looked up): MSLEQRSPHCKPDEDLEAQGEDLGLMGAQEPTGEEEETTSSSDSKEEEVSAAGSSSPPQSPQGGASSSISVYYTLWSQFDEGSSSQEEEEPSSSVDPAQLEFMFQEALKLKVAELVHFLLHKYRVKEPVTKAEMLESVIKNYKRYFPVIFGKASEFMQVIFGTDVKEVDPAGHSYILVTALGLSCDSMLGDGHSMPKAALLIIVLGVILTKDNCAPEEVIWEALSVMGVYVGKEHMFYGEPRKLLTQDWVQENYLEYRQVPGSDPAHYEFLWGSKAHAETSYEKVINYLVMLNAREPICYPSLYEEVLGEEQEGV
# UniProt O60333, sequence (O60333 whole entry, looked up): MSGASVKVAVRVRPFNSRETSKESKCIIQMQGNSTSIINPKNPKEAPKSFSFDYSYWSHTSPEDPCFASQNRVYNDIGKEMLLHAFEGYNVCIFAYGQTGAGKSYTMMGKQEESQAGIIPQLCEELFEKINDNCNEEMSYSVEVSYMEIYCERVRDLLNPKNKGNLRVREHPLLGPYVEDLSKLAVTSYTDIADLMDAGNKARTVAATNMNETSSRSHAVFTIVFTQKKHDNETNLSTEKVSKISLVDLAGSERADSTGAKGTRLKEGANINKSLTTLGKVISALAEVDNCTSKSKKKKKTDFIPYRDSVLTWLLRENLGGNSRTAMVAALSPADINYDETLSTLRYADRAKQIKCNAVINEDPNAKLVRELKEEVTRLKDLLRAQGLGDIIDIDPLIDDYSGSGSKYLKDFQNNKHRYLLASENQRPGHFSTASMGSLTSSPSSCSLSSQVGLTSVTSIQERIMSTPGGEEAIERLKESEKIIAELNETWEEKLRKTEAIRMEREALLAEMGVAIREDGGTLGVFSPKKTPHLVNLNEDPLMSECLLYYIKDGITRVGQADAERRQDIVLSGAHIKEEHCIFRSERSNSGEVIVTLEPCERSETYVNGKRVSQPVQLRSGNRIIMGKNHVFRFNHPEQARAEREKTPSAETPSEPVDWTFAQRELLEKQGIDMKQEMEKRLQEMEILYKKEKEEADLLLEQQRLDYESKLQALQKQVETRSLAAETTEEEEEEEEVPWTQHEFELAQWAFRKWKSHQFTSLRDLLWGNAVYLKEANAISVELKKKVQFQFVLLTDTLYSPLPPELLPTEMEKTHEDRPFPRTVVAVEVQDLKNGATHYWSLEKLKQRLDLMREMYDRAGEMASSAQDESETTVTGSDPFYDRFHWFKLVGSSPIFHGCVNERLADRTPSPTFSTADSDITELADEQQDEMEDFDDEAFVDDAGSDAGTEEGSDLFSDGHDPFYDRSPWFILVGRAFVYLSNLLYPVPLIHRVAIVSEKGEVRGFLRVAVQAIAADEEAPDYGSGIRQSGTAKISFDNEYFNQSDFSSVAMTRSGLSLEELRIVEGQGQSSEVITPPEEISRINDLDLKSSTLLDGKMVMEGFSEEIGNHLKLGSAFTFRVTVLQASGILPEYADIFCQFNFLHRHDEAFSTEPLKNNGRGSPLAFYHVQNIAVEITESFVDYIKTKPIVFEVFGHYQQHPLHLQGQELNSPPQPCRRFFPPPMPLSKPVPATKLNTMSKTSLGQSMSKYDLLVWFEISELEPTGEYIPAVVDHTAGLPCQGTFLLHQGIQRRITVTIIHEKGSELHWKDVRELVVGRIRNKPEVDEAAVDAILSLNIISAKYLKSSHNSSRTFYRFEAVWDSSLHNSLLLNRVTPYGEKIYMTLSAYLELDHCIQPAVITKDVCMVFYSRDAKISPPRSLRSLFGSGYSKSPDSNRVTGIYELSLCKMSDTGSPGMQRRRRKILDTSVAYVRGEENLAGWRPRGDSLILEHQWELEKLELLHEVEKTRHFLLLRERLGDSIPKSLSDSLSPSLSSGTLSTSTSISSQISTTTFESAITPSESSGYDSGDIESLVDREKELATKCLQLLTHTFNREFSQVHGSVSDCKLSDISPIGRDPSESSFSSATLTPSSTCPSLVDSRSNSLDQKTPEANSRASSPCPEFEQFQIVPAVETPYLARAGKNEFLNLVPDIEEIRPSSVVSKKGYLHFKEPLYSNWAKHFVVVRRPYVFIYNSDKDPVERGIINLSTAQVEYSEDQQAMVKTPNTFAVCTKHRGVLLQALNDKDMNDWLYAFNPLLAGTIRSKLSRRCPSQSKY
# UniProt Q9Y496, sequence (Q9Y496 whole entry, looked up): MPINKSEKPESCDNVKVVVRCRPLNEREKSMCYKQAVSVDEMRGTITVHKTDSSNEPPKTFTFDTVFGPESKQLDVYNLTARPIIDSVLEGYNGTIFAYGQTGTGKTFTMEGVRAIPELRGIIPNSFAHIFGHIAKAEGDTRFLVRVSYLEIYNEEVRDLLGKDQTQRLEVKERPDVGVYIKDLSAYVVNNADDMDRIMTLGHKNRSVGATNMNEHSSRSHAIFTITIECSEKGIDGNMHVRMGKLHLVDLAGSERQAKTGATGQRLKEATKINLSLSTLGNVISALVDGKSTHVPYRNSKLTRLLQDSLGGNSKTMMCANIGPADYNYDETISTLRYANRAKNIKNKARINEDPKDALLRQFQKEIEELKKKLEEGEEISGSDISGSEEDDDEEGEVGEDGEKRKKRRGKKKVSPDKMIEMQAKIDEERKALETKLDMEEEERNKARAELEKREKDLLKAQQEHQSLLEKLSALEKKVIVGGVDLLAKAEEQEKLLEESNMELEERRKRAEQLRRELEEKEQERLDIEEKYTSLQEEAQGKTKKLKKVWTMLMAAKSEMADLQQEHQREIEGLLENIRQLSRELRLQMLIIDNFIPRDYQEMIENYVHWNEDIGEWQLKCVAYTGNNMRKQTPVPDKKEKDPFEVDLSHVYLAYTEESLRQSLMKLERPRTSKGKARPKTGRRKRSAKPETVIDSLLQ
# UniProt P01130, sequence (P01130 whole entry, looked up): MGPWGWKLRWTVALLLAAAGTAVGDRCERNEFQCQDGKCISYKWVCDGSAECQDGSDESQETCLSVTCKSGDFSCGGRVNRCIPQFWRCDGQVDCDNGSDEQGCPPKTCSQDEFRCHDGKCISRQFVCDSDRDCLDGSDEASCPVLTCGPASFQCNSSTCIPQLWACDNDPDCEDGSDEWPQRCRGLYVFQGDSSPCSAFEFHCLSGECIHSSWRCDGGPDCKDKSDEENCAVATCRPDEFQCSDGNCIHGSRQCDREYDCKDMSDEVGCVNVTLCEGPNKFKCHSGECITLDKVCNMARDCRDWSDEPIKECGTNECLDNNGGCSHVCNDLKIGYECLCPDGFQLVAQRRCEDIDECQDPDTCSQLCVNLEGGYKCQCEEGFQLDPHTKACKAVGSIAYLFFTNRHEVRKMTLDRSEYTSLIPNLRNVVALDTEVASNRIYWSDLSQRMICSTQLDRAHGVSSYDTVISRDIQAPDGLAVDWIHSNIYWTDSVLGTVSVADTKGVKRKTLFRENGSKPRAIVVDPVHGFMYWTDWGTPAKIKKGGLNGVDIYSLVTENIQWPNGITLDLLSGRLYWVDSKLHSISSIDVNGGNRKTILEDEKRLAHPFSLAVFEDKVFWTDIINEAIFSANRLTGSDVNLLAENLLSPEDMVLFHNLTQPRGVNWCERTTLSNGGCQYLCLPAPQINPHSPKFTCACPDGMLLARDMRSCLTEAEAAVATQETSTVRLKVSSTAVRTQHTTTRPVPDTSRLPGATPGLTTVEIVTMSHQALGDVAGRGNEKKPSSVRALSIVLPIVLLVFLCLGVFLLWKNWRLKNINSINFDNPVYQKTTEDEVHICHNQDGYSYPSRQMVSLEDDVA
# UniProt Q68DH5, sequence (Q68DH5 whole entry, looked up): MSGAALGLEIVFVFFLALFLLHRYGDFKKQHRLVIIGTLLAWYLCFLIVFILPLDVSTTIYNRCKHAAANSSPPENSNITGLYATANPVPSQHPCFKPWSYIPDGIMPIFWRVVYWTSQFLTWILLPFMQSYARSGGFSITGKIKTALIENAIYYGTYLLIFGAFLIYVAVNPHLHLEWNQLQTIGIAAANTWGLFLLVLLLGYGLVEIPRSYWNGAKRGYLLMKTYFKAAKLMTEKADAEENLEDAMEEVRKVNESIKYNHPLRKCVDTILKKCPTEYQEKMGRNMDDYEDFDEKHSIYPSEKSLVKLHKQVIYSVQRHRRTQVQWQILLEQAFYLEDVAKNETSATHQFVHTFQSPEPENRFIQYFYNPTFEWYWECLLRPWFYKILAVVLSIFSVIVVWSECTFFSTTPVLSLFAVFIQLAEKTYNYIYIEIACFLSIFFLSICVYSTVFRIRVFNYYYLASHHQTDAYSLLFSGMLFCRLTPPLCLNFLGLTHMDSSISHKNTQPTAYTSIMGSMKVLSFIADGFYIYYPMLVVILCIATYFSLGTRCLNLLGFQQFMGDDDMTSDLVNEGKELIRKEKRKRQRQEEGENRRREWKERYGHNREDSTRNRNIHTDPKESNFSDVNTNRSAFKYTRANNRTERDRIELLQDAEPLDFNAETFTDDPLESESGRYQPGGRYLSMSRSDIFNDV
# UniProt Q13257, sequence (Q13257 whole entry, looked up): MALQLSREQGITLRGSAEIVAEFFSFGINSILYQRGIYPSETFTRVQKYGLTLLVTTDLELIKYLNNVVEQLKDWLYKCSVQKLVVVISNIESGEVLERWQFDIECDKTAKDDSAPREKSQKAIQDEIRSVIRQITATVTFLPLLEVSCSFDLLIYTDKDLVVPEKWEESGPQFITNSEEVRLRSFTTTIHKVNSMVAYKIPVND
Target,log2 fold change [1],log2 fold change [2],log2 fold change [3],log2 fold change [4],log2 fold change [5],log2 fold change [6],log2 fold change [7],log2 fold change [8],log2 fold change [9],log2 fold change [10],log2 fold change [11],log2 fold change [12],log2 fold change [13],log2 fold change [14],log2 fold change [15],log2 fold change [16],log2 fold change [17],log2 fold change [18],log2 fold change [19],log2 fold change [20]
LMBRD2 (UniProt Q68DH5),0.034,-0.156,-0.042,-0.152,0.001,-0.049,-0.016,-0.065,0.011,-0.328 (active),-0.142,-0.006,-0.048,0.041,0.019,-0.028,-0.03,0.043,0.189,-0.007
MAGI1 (UniProt Q96QZ7),-0.006,-0.003,-0.053,0.032,-0.013,0.003,-0.03,0.046,0.024,-0.042,-0.055,-0.023,0.015,-0.477 (active),0.039,-0.044,0.052,-0.079,0.079,-0.021
LMF2 (UniProt Q9BU23),0.039,0.016,-0.05,0.053,0.002,0.023,0.088,0.023,0.046,-0.075,-0.068,0.024,0.047,-0.014,0.033,0.026,0.021,0.022,0.019,0.052
MAPRE3 (UniProt Q9UPY8),-0.011,0.004,0.092,-0.085,0.02,-0.098,0.037,0.006,-0.042,0.02,-0.037,0.038,-0.012,-0.038,-0.042,0.021,-0.041,0.061,-0.037,0.027
MIEF1 (UniProt Q9NQG6),0.088,-0.31 (active),-0.005,-0.046,0.096,0.095,-0.038,0.065,0.007,-0.489 (active),-0.133,0.006,0.022,-0.04,-0.028,0.145,0.09,0.064,-0.039,-0.029
KIF1B isoform 4 (UniProt O60333),0.002,-0.067,0.048,0.035,0.011,-0.043,0.03,0.052,0.029,-0.149,-0.056,-0.004,0.01,0.073,-0.066,-0.064,-0.044,0.033,-0.004,-0.004
MAGEA9 (UniProt P43362),0.005,0.008,0.082,-0.028,0.12,-0.095,0.168,-0.029,0,-0.001,0.03,-0.02,0.021,-0.006,0.074,-0.034,0.065,-0.024,-0.008,-0.048
MAP2K3 isoform 3 (UniProt P46734),0.054,-0.049,-0.068,0.043,0.091,-0.001,0.005,-0.007,0.012,-0.02,-0.071,0.096,-0.019,0.021,-0.04,-0.049,0.005,-0.083,0.08,-0.145
IGFBP4 (UniProt P22692),-0.066,0.064,0.022,-0.114,0.02,-0.229,-0.021,-0.007,0,-0.233,-0.126,-0.173,0.077,-0.06,0.14,-0.007,0.116,-0.102,0.033,-0.15
MAD2L1 (UniProt Q13257),0.02,-0.076,0.092,-0.004,0.024,-0.139,0.101,0.037,0.034,-0.023,-0.054,0.018,-0.082,-0.042,-0.06,-0.012,-0.001,0.009,-0.055,0.042
MAPKAPK3 (UniProt Q16644),-0.033,-0.078,0.048,0.115,0.015,-0.043,0.014,-0.021,0.314,-0.111,0.258,0,0.281,-0.03,0.002,-0.032,-0.005,0,-0.048,-0.04
KIF3A (UniProt Q9Y496),0.049,-0.239,-0.01,0.143,0.048,-0.024,0.009,-0.029,0.003,0.044,0.022,-0.047,-0.128,0.054,-0.068,0.093,0.025,-0.043,-0.031,0.018
LDLR (UniProt P01130),-0.005,-0.363 (active),-0.05,-0.045,-0.05,-0.038,-0.088,-0.094,-0.017,-0.052,0.005,-0.029,0.041,-0.027,0.056,-0.064,0.013,0.029,0.097,-0.082
IMMT isoform 4 (UniProt Q16891),0.017,-0.102,0.084,-0.012,0.019,-0.093,0.002,0,-0.014,-0.202,-0.119,0.018,-0.038,0.004,-0.019,0.003,0.015,0.018,-0.03,0.012
IPO13 (UniProt O94829),-0.042,-0.134,0.016,-0.028,0.04,-0.234,0.001,0.01,0.023,-0.13,-0.11,-0.006,-0.001,-0.094,-0.021,0.071,-0.022,-0.025,-0.106,0.06
IK (UniProt Q13123),-0.041,0.021,-0.037,0.186,0.034,0.022,0.05,-0.007,0.016,0.065,0.013,-0.01,-0.062,-0.067,-0.025,0.037,-0.007,-0.109,0.003,-0.067
